Experimental findings from PubChem BioAssay (NCI) are described below.

Among the test systems are HCT-15 colon; HT29 colon; SNB-75 CNS; SNB-19 CNS; U251 CNS; PC-3 prostate; SK-MEL-5 melanoma; UACC-62 melanoma; LOX IMVI melanoma; SK-MEL-28 melanoma.
Common to all, as to test: NCI-60 one-dose screen, 48 h (100 = growth as untreated, 0 = no growth, -100 = all killed)
Conditions in all cases: 10 µM unless noted

Compounds without any hit were thinned out: in the full panel of roughly 83,000, 20% have a hit.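 Treatment: one concentration, 48 hours, 96-well format. Scoring: percent growth, with anything below 10 considered active.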 Unmarked numbers belong to inactive results. Activity calls are given as the source filed them.

For `O=c1c2c3c(sc2n2c(-c4cn(-c5ccccc5)nc4-c4ccc(Cl)cc4)nnc2n1Cc1ccccc1)CCCC3`, the growth was 104% in the test with HCT-15 colon; 113% in the test on HT29 colon; 66.8% in the test on SNB-75 CNS; 97.9% with SNB-19 CNS; 98.2% in the test with U251 CNS; 95.3% in the test on PC-3 prostate. In addition, the growth with SK-MEL-5 melanoma is 95.8%; in the test with UACC-62 melanoma, 90.6%; with LOX IMVI melanoma it was 72.3%; in the test on SK-MEL-28 melanoma, 105%.

On to `O=C1/C(=C/c2ccc(F)cc2)C=C(c2ccccc2)N1CCc1ccccc1`, for which the growth in the test with HCT-15 colon is 77.9%; in the test on HT29 colon, 63.2%; with SNB-75 CNS, -10.5% (active); with SNB-19 CNS it was 45.1%; in the test on U251 CNS it was 46.9%; in the test on PC-3 prostate, 51.2%. Besides, the growth in the test with SK-MEL-5 melanoma is 73%; in the test on UACC-62 melanoma, 50.1%; in the test on LOX IMVI melanoma, 70.7%; with SK-MEL-28 melanoma, 72.6%.

For the compound `CCN(CC)c1ccc2nc3c4ccccc4c(=NC(=O)c4ccccc4-c4c5ccc(N(CC)CC)cc5[o+]c5cc(N(CC)CC)ccc45)cc-3oc2c1`, the growth with HCT-15 colon is 6.13% (active); in the test with HT29 colon, 1.92% (active); in the test with SNB-75 CNS it was 67.7%; in the test on SNB-19 CNS it was -22.3% (active); with U251 CNS, 20.5%; in the test with PC-3 prostate, 12.1%. Moreover, the growth in the test on SK-MEL-5 melanoma was -69.8% (active); with UACC-62 melanoma it was 67.5%; in the test with LOX IMVI melanoma, -30.4% (active); in the test on SK-MEL-28 melanoma, 97.4%.

`O=C(CSc1nnc(-c2ccc(NC(=O)c3cccnc3)cc2)o1)Nc1cccc(Br)c1`: the growth was 90.6% with HCT-15 colon; 107% with HT29 colon; 72.1% with SNB-75 CNS; 62.9% in the test on SNB-19 CNS; 68.7% in the test on U251 CNS; 82.8% in the test with PC-3 prostate. Moreover, the growth in the test with SK-MEL-5 melanoma was 92.9%; in the test with UACC-62 melanoma, 104%; with LOX IMVI melanoma, 93.6%; in the test on SK-MEL-28 melanoma it was 110%.

Take `COc1cc(C2CC(=O)Nc3c2c(C)nn3-c2nc3ccccc3[nH]2)c(OC)c2c1OCO2` (stereo not given): the growth is 40.2% in the test with HCT-15 colon; 95% in the test with HT29 colon; 31.1% in the test with SNB-75 CNS; 71.4% in the test with SNB-19 CNS; 67.8% in the test with U251 CNS; 71.3% in the test on PC-3 prostate. Further, the growth with SK-MEL-5 melanoma was 56.9%; with UACC-62 melanoma, 55.5%; in the test on LOX IMVI melanoma it was 82.1%; in the test on SK-MEL-28 melanoma it was 75.8%.

In the case of `CC1=CN2C(=O)C3C4=C(CCCC4)SC3N=C2CN1c1c(C)cccc1C` (stereo not given), the growth in the test on HCT-15 colon was 49.8%; in the test on HT29 colon, 84%; with SNB-75 CNS it was 106%; in the test on SNB-19 CNS, 104%; in the test on U251 CNS it was 65%; in the test with PC-3 prostate it was 63.4%. The growth in the test on SK-MEL-5 melanoma is 87.2%; in the test on UACC-62 melanoma, 66.4%; with LOX IMVI melanoma, 79.2%; in the test on SK-MEL-28 melanoma, 110%.

Take `O=C(c1ccccc1)N1N=C(c2ccccc2)CC1c1nnc2n(Cc3ccccc3)c(=O)c3c4c(sc3n12)CCCC4` (stereo not given): the growth in the test with HCT-15 colon was 102%; in the test on HT29 colon it was 101%; in the test with SNB-75 CNS it was 108%; in the test on SNB-19 CNS, 101%; in the test on U251 CNS, 98.3%; with PC-3 prostate, 97.9%. Moreover, the growth with SK-MEL-5 melanoma was 109%; in the test with UACC-62 melanoma, 112%; in the test with LOX IMVI melanoma, 91.8%; with SK-MEL-28 melanoma it was 106%.

Consider `Cc1ccc(C(=O)C2=C(O)C(=O)N(Cc3cccnc3)C2c2ccccc2F)o1` (stereo not given), for which the growth with HCT-15 colon is 93.8%; in the test with HT29 colon, 108%; with SNB-75 CNS it was 94.6%; in the test on SNB-19 CNS it was 105%; in the test with U251 CNS, 91.6%; in the test with PC-3 prostate, 96.7%. Besides, the growth was 100% in the test on SK-MEL-5 melanoma, 102% with UACC-62 melanoma, 80.8% in the test on LOX IMVI melanoma and 115% with SK-MEL-28 melanoma.

In the case of `CC1=C(SCCC(=O)OC(C[Se]C2=C(C)C(=O)c3ccccc3C2=O)C(=O)NCCCCCC(=O)OCc2ccccc2)C(=O)c2ccccc2C1=O` (stereo not given), the growth in the test with HCT-15 colon was 56.5%; in the test with HT29 colon it was 25.9%; in the test with SNB-75 CNS, 55.5%; in the test with SNB-19 CNS it was 38.6%; in the test with U251 CNS, 22.9%; in the test on PC-3 prostate it was 11.4%. For the same compound, the growth in the test with SK-MEL-5 melanoma was 8.74% (active); in the test with UACC-62 melanoma, 65.2%; with LOX IMVI melanoma, 39.7%; with SK-MEL-28 melanoma it was 53.6%.

For `CCCCOc1nc2ccccc2cc1C1CNC(=O)c2ccccc2N1` (stereo not given), the growth in the test on HCT-15 colon was 15.3%; in the test on HT29 colon it was 0.868% (active); with SNB-75 CNS, 3.14% (active); in the test on SNB-19 CNS, 33.4%; in the test with U251 CNS, 18.6%; in the test with PC-3 prostate, 24.7%. Moreover, the growth in the test on SK-MEL-5 melanoma is 15.6%; in the test with UACC-62 melanoma it was 32.6%; in the test with LOX IMVI melanoma, 27.1%; in the test with SK-MEL-28 melanoma, 45.8%.

`O=c1[nH]ccc2nc(N3CCC(O)CC3)nc(Nc3ccc(N4CCOCC4)cc3)c12`: the growth in the test with HCT-15 colon is 31.2%; with HT29 colon, 23.2%; in the test with SNB-75 CNS, 63.5%; in the test on SNB-19 CNS it was 97.1%; with U251 CNS it was 88.2%; in the test with PC-3 prostate it was 89.8%. The growth with SK-MEL-5 melanoma is 39%; with UACC-62 melanoma, 80.3%; in the test on LOX IMVI melanoma, 46.4%; in the test with SK-MEL-28 melanoma, 82.6%.

As to `O=C(CCCCCCN1CC(=O)N2[C@@H](c3ccccc3Cl)c3[nH]c4ccccc4c3C[C@H]2C1=O)NO`, the growth was 97.5% in the test on HCT-15 colon; 57.6% in the test on HT29 colon; -1.06% (active) in the test with SNB-75 CNS; 71.8% with SNB-19 CNS; 60.1% in the test with U251 CNS; 61.8% in the test with PC-3 prostate. The growth is 46.9% in the test with SK-MEL-5 melanoma, 34% with UACC-62 melanoma, 14.7% in the test on LOX IMVI melanoma and 43.8% in the test on SK-MEL-28 melanoma.

Regarding `COc1cc(C2CC(c3cc(OC)c(OCCCOc4ccc(-n5c(/C=C/c6ccccc6)nc6ccccc6c5=O)cc4)c(OC)c3)=NO2)cc(OC)c1OC` (stereo not given), the growth is 84.7% in the test on HCT-15 colon; 104% in the test with HT29 colon; 86.9% in the test on SNB-75 CNS; 110% in the test on SNB-19 CNS; 103% with U251 CNS; 79.4% with PC-3 prostate. The growth in the test on SK-MEL-5 melanoma was 95.6%; with UACC-62 melanoma, 82.6%; in the test on LOX IMVI melanoma it was 94.6%; in the test with SK-MEL-28 melanoma, 104%.
